Data published in publication PMC5540273 (PLoS ONE, 2017).

Each compound was assayed on WNK1. Details: concentration: 1 μM,replicates: in singlicate; n = 1.
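Also: KINOMEscan kinase panel screen.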

Structure (SMILES) | %Inh
Cl.Cl.NC[C@H](CC1CCCCC1)NC(=O)c1cc(Br)c(-c2ccnc3[nH]ccc23)s1 [GSK1581427] | 0%
Cl.Cl.NC[C@H](Cc1ccc(C(F)(F)F)cc1)NC(=O)c1cc(Br)c(-c2ccnc3[nH]ccc23)s1 [GSK1487252] | 10%
Cc1occc1-c1nc(N)c(OC[C@@H](N)Cc2c[nH]c3ccccc23)cc1-c1cc2c(C)n[nH]c2cn1 [GSK1660450] | 0%
C[C@@H]1CCN(C(=O)CC#N)C[C@@H]1N(C)c1ncnc2[nH]ccc12 | 0%
CN(C)CC(O)COc1ccc(Nc2nccc(-c3cnn4nc(N5CCOCC5)ccc34)n2)cc1 (stereo not drawn) [GW767488] | 18%
CC(C)N1C(=O)Cc2cc(Nc3ncc(C(F)(F)F)c(NCc4cccc(S(C)(=O)=O)c4)n3)ccc21 | 0%
CNC(=O)c1ccccc1Sc1ccc2c(/C=C/c3ccccn3)n[nH]c2c1 | 0%
NC(=O)c1cc(-c2ccccc2)cc2c(C3CCNCC3)c[nH]c12 [GSK301362] | 11%
C[C@H]1Oc2cc(cnc2N)-c2c(nn(C)c2C#N)CN(C)C(=O)c2ccc(F)cc21 | 0%
Cc1ccc2c(-c3ccncc3)c(-c3ccc(F)cc3)nn2c1.Cl [GW461484] | 0%
CCN(CC)CCCCNc1ncc2cc(-c3c(Cl)cccc3Cl)c(NC(=O)NC(C)(C)C)nc2n1 | 0%
O=C(NCCCN1CCOC1=O)c1cnc(NCc2cc(Cl)ccc2Cl)nc1NC1CCCC1 | 0%
Nc1nc(Nc2ccccc2)cc(-c2ccc3c(N)n[nH]c3c2)n1 [GSK2225749] | 5%
Cc1ccc(-n2nc(C(C)(C)C)cc2NC(=O)Nc2ccc(OCCN3CCOCC3)c3ccccc23)cc1 [GW839464] | 0%
O=C(NCCNc1ccnc(NCc2ccc(F)cc2)n1)c1cc2ccccc2s1 [GSK1379944] | 10%

These compounds were tested on WNK2. Details: concentration: 1 μM,replicates: in singlicate; n = 1.

Structure (SMILES) | %Inh
Cc1n[nH]c2ccc(-c3cc(OC[C@@H](N)Cc4ccccc4)cnc3-c3ccoc3)cc12.O=C(O)C(F)(F)F.O=C(O)C(F)(F)F [GSK507358] | 11%
Cl.Oc1cc(-c2nc(-c3ccccc3)[nH]c2-c2ccncc2)ccc1Cl [SB-386023] | 0%
CCn1c(-c2nonc2N)nc2c(C#CC(C)(C)O)nc(OCCN)cc21.Cl.Cl [GSK902056] | 24%
CCN(CC)CCOc1ccc(Nc2ncc3cc(-c4c(Cl)cccc4Cl)c(=O)n(C)c3n2)cc1 [SB-601273] | 86%
CC(C)Nc1cc(-c2ccc3c(N)n[nH]c3c2)nc(N)n1 [GSK2221681] | 0%
C=CC(=O)Nc1cc2c(Nc3ccc(F)c(Cl)c3)ncnc2cc1OCCCN1CCOCC1 [GW781483] | 0%
C[C@@H](Oc1cc(-c2cnn(C3CCNCC3)c2)cnc1N)c1c(Cl)ccc(F)c1Cl | 46%
CN(C)CCOc1ccc(-c2cc(-c3c[nH]nc3-c3ccccn3)ccn2)cc1 [GW835314] | 13%
Cc1cc(C(=O)Nc2ccc(Oc3ccc4nc(NC(=O)C5CC5)cn4n3)cc2)nn1-c1ccccc1 | 0%
Cl.Cl.Nc1nc(-c2ccc3c(N)n[nH]c3c2)cc(N2CCCC(NC(=O)c3ccccc3)C2)n1 (stereo not drawn) [GSK2286775] | 10%
COc1ccc(C[C@@H](CN)NC(=O)c2cc(Br)c(-c3ccnc4[nH]ccc34)s2)cc1.Cl.Cl [GSK1389063] | 32%
Cc1cc2cn[nH]c2cc1-c1cccc2c(N)c(C(N)=O)nnc12 | 3%
Cl.Cl.NC[C@H](CC1CCCCC1)NC(=O)c1cc(Br)c(-c2ccnc3[nH]ccc23)s1 [GSK1581427] | 3%
Cl.Cl.NC[C@H](Cc1ccc(C(F)(F)F)cc1)NC(=O)c1cc(Br)c(-c2ccnc3[nH]ccc23)s1 [GSK1487252] | 0%
Cc1occc1-c1nc(N)c(OC[C@@H](N)Cc2c[nH]c3ccccc23)cc1-c1cc2c(C)n[nH]c2cn1 [GSK1660450] | 5%
C[C@@H]1CCN(C(=O)CC#N)C[C@@H]1N(C)c1ncnc2[nH]ccc12 | 0%
CN(C)CC(O)COc1ccc(Nc2nccc(-c3cnn4nc(N5CCOCC5)ccc34)n2)cc1 (stereo not drawn) [GW767488] | 0%
CC(C)N1C(=O)Cc2cc(Nc3ncc(C(F)(F)F)c(NCc4cccc(S(C)(=O)=O)c4)n3)ccc21 | 1%
